Reference: PubChem BioAssay AID651610 (Broad Institute, 2012)
In all, about 360,000 compounds went through this assay and about 3,900 (1.1%) were called active. Only a selection was taken, and actives are over-represented in it overall. A number with no mark means an inactive call.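 Rule for the calls: active = mean replicate inhibition score of at least 50 and every replicate individually at or above 50; inconclusive = only one of the two criteria met; inactive = mean below 50 and not all replicates reaching 50.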

Test: blockers of JRFL envelope-mediated fusion – HeLa-JRFL effector, CEM21 target cells, luciferase, primary screen (AID 651610);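 note: 0% = plate neutral controls and 100% = maraviroc near 300 nM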
Settings: HeLa-JRFL Env/CEM21 cell fusion, stronger effect = higher value; at 16.7 µM unless noted

SMILES | inhibition
CCOC(=O)C1CCCN(C(=O)c2cc(-c3cccs3)oc2C)CC1 (configuration not stated) | 29.9% [at 12.3 µM]
C[C@H](CO)N1C[C@H](C)[C@H](CN(C)S(=O)(=O)c2cccs2)Oc2ccc(NS(=O)(=O)c3ccc(Cl)cc3)cc2CC1=O | 55.2% (active)
FC(F)(F)c1ccc(-n2cn[nH]c2=S)cc1 | 2.89% [at 12.3 µM]
C[C@@H](O)C#Cc1cnc2c(c1)C(=O)N([C@@H](C)CO)C[C@H](C)[C@H](CN(C)C(=O)c1ccccc1F)O2 | 5.54%
COc1ccc(NC(=O)c2oc3ccc(S(=O)(=O)N4CCOCC4)cc3c2C)cc1 | 6.27% [at 12.3 µM]
COc1ccc(CNCCCNCc2ccc(OC)c(OC)c2)cc1OC | -12.6% [at 12.3 µM]
COC(C(=O)Nc1ccc(S(=O)(=O)Nc2ccc(C)c(C)c2)cc1)c1ccccc1 (configuration not stated) | -13.7% [at 12.3 µM]
O=C(C[C@H]1C[C@@H]2c3cc(NS(=O)(=O)c4ccc(F)cc4)ccc3O[C@@H]2[C@H](CO)O1)NCc1cccc(F)c1 | 54.4%
C[C@@H]1CN([C@@H](C)CO)C(=O)Cc2cc(NS(C)(=O)=O)ccc2O[C@H]1CN(C)S(=O)(=O)c1ccc(F)cc1 | -0.637%
CCOC(=O)C(C)Oc1cccc2c(=O)n(CC(=O)NCCc3ccc(OC)c(OC)c3)ccc12 (configuration not stated) | 88.4% [at 12.3 µM] (active)
Cc1cc(C)cc(NC(=S)NCCc2c[nH]c3ccccc23)c1 | 2.48% [at 12.3 µM]
C[C@H]1CN([C@@H](C)CO)S(=O)(=O)c2ccc(Br)cc2O[C@H]1CN(C)Cc1ccccn1 | 16.3%
COc1ccc(S(=O)(=O)N(C)C[C@H]2Oc3ccc(NC(=O)Nc4ccccc4)cc3CC(=O)N([C@H](C)CO)C[C@@H]2C)cc1 | -2.93%
CN(C)[C@@H]1C(=O)C(C(N)=O)=C(O)[C@@]2(O)C(=O)C3=C(O)c4c(O)ccc(Cl)c4[C@@H](O)[C@H]3C[C@@H]12 | 71.9% [at 12.3 µM] (active)
C[C@H](CO)N1C[C@H](C)[C@@H](CN(C)Cc2ccc3c(c2)OCO3)Oc2c(cccc2N(C)C)C1=O | -26.8%
COc1ccc(C(N)c2csc(NC(=O)Nc3cccc(C(F)(F)F)c3)n2)cc1 (configuration not stated) | 18.1% [at 12.3 µM]
CCc1ccc(N(CC(=O)NCc2cccnc2)S(=O)(=O)c2ccccc2)cc1 | 10.5% [at 12.3 µM]
COc1ccc(N(CC(=O)Nc2cccc3ccccc23)S(C)(=O)=O)c(OC)c1 | 4.71% [at 12.3 µM]
C[C@H](O)C#Cc1ccc2c(c1)O[C@@H](CN(C)CC1CCCC1)[C@H](C)CN([C@@H](C)CO)S2(=O)=O | -37.3%
COc1ccccc1NC(=O)CSc1nnc(-c2ccoc2C)n1CCc1ccccc1 | 62.4% [at 12.3 µM] (active)
C[C@H](NC(=O)C[C@@H]1CC[C@H](NC(=O)CN2CCOCC2)[C@H](CO)O1)c1ccccc1 | -13.9%

SMILES | inhibition
COc1ccc(S(=O)(=O)N(C)C[C@@H]2OCCCC[C@@H](C)Oc3ccc(NS(=O)(=O)c4ccccc4)cc3C(=O)N([C@@H](C)CO)C[C@H]2C)cc1 | -2.53%
CN(C(=O)CC(NC(=O)c1ccccc1)(c1ccccc1)c1ccccc1)c1ccccc1 | 68.6% [at 12.3 µM] (active)
COc1ccc(NC(=O)Nc2ccc3c(c2)C(=O)N([C@H](C)CO)C[C@H](C)[C@H](CN(C)S(=O)(=O)c2ccc(OC)cc2)O3)cc1 | 59.4% (active)
C[C@@H]1CN([C@H](C)CO)C(=O)c2ccccc2-c2ccccc2CO[C@H]1CN(C)S(=O)(=O)c1ccsc1 | 15.4%
CC1(C(=O)N/N=C/c2cc3c(cc2Br)OCO3)CC1(Br)Br (configuration not stated) | 102% [at 12.3 µM] (active)
Cc1cccc(N2C(=O)N3[C@H](c4ccc(F)cc4)[C@@H]4C(=O)N(C5CCCCC5)C(=O)[C@@H]4[C@]3(Cc3ccccc3)C2=O)c1 | 55.1% [at 12.3 µM] (active)
COCc1cn(CC[C@@H]2CC[C@@H](NC(=O)Cc3cccnc3)[C@@H](CO)O2)nn1 | 7.99%
CSc1ccc(Oc2cccc3c2S(=O)(=O)N([C@H](C)c2ccccc2)C[C@@H](COCc2ccccc2)O3)cc1C | 10.8% [at 12.3 µM]
C/C=C/c1ccccc1[C@H]1[C@@H](C#N)N(C(=O)Cc2ccccn2)[C@@H]1CO | -20.6%
COc1cccc(S(=O)(=O)Nc2ccc3c(c2)[C@@H]2C[C@H](CC(=O)NC4CCCCC4)O[C@H](CO)[C@@H]2O3)c1 | -12.8%
CN(c1ccccc1)S(=O)(=O)c1ccc(C(=O)NCCc2ccccc2)cc1 | -11.1% [at 12.3 µM]
C[C@@H]1CN([C@@H](C)CO)C(=O)c2cc(NC(=O)Nc3ccc4c(c3)OCO4)ccc2O[C@@H]1CN(C)C(=O)Nc1ccc2c(c1)OCO2 | 16%
Cc1ccc(C(=O)N/C(=C\c2cccs2)C(=O)NCCc2ccccn2)cc1C | -3.78% [at 12.3 µM]
CC(C)NC(=O)Nc1ccc2c(c1)CC(=O)N([C@@H](C)CO)C[C@@H](C)[C@@H](CN(C)S(=O)(=O)c1ccccc1)O2 | 4.16%
C[C@@H]1CN([C@H](C)CO)C(=O)Cc2cc(NC(=O)CCCN(C)C)ccc2O[C@@H]1CN(C)S(=O)(=O)c1cccs1 | -1.4%
C[C@@H]1CN([C@H](C)CO)C(=O)c2cccc(NS(=O)(=O)c3cn(C)cn3)c2O[C@H]1CN(C)Cc1ccc(C(=O)O)cc1 | 16.1%
C[C@H]1CN([C@@H](C)CO)C(=O)c2ccccc2-c2ccccc2CO[C@H]1CN(C)S(=O)(=O)c1cccc(C#N)c1 | 56.8% (active)
C[C@H]1CN([C@@H](C)CO)C(=O)c2cc(-c3cccc(C(=O)N(C)C)c3)cnc2O[C@H]1CN(C)S(=O)(=O)c1ccccc1 | -10.1%
CCN(CC)CCN(C(=O)c1cc(Cl)sc1Cl)c1nc2cc3c(cc2s1)OCO3 | 71.9% [at 12.3 µM] (active)
O=C(C[C@H]1CC[C@H]2[C@@H](COC[C@@H](O)CN2Cc2nccs2)O1)NCc1ccccc1Cl | 6.96%
COc1cccc(S(=O)(=O)N(C)C[C@@H]2Oc3ncc(-c4cccc(C(=O)N(C)C)c4)cc3C(=O)N([C@H](C)CO)C[C@H]2C)c1 | 3.38%

SMILES | inhibition
CO[C@H]1CN(C)C(=O)c2ccc(NS(C)(=O)=O)cc2OC[C@@H](C)N(C(=O)c2ccc3c(c2)OCO3)C[C@@H]1C | 3.98%
CC(=O)c1ccc(S(=O)(=O)N2CCN(C(=O)/C=C/c3ccc4ccccc4n3)CC2)cc1 | 21.1% [at 12.3 µM]
N#Cc1ccc(C(c2nnnn2CCc2ccccc2)N2CCCCCC2)cc1 (configuration not stated) | 90.5% [at 12.3 µM] (active)
CCOc1cc(/C=N/NC(=O)OC)ccc1OCCSc1ccc(Cl)cc1 | 4.12% [at 12.3 µM]
Cc1ccc(S(=O)(=O)Nc2ccc3c(c2)C(=O)N([C@H](C)CO)C[C@@H](C)[C@H](CN(C)S(=O)(=O)c2cccs2)OCCCC[C@@H](C)O3)cc1 | -10.4%
CCN(C(=O)CN1C(=O)/C(=C/c2ccc(F)cc2)SC1=S)C1CCS(=O)(=O)C1 (configuration not stated) | -11.4% [at 12.3 µM]
C[C@@H]1CN([C@@H](C)CO)C(=O)c2cc(NS(=O)(=O)c3ccccc3)ccc2O[C@@H](C)CCCCO[C@H]1CN(C)S(=O)(=O)c1cccs1 | -25.8%
CC(C)NC(=O)N(C)C[C@H]1Oc2ncc(-c3cccc(C#N)c3)cc2C(=O)N([C@@H](C)CO)C[C@H]1C | 8.57%
C[C@H]1CN([C@@H](C)CO)C(=O)Cc2cc(NC(=O)NC3CCCCC3)ccc2O[C@H]1CN(C)S(=O)(=O)c1cccs1 | 56.2% (active)
COC(=O)[C@]12C[C@H](CC(=O)NCCC(C)C)C(=O)N(CCc3ccc(OC)c(OC)c3)C1=C[C@H](C(C)(C)C)O[C@@H]2C | 14.5% [at 12.3 µM]
C[C@H](CO)N1C[C@H](C)[C@H](CN(C)C(=O)Nc2ccc(C(F)(F)F)cc2)Oc2ccc(NS(=O)(=O)c3cn(C)cn3)cc2CC1=O | 10.7%
C[C@H](CO)N1C[C@H](C)[C@@H](CN(C)C(=O)C2CC2)Oc2cc(C#CC3CC3)ccc2S1(=O)=O | 18.8%
CCc1ccccc1NC(=O)CN(c1ccc(OC)cc1OC)S(=O)(=O)c1ccccc1[N+](=O)[O-] | 55.2% [at 12.3 µM] (active)
Cc1cccc(CS(=O)(=O)c2ncc(Cl)c(C(=O)Nc3ccc(F)cc3)n2)c1 | -12.3% [at 12.3 µM]
CC(C)CC#Cc1cnc2c(c1)C(=O)N([C@@H](C)CO)C[C@H](C)[C@@H](CN(C)C(=O)c1cccc(F)c1)O2 | -7.05%
O=C(N[C@@H]1CC[C@H](CCn2cc(-c3ccccn3)nn2)O[C@@H]1CO)c1ccccc1 | 12.1%
CCOC(=O)c1[nH]c2ccccc2c1N=C(C)N(CC)CC | -0.896% [at 12.3 µM]
O=C(C[C@@H]1CC[C@H](NC(=O)Nc2cc(F)ccc2F)[C@H](CO)O1)NCc1ccncn1 | 1.2%
Cc1noc(C)c1S(=O)(=O)Nc1ccc2c(c1)C(=O)N([C@H](C)CO)C[C@@H](C)[C@@H](CN(C)S(=O)(=O)c1ccc(Cl)cc1)O2 | -6.25%
C[C@@H]1CN([C@H](C)CO)C(=O)c2cccc(NS(C)(=O)=O)c2O[C@@H]1CN(C)C(=O)Nc1cccc2ccccc12 | -1.18%
